{
  "source": "the supplement of paper PMC6279402",
  "note": "Where a name gives a salt, the structure may show the parent alone. ± gives the standard deviation of the averaged measurements.",
  "data": [
    {"tested_on": "A549", "experiment": "relative viability (normalised to negative control = 1, bortezomib = 0) (fraction); higher = less cytotoxic", "conditions": "inflammatory serum-free RHB-A with cytokines + LPS; 5 d + 24 h CellTiter-Blue; compound 300 nM; GSK126 pretreatment: 5 uM GSK126", "values": [
      {"smiles": "CC[C@]1(O)C[C@@H]2CN(CCc3c([nH]c4ccccc34)[C@@](C(=O)OC)(c3cc4c(cc3OC)N(C)[C@H]3[C@@](O)(C(=O)OC)[C@H](OC(C)=O)[C@]5(CC)C=CCN6CC[C@]43[C@@H]65)C2)C1", "note": "[Vinblastine sulfate salt; Vinblastine sulfate]", "relative viability": "0.277 ± 0.024"},
      {"smiles": "NCC(=O)CCC(=O)O", "note": "[Aminolevulinic acid hydrochloride; Aminolevulinic acid]", "relative viability": "1.05 ± 0.12"},
      {"smiles": "CCN(CCO)CCCOc1ccc2c(Nc3cc(CC(=O)Nc4cccc(F)c4)[nH]n3)ncnc2c1", "note": "[AZD1152-HQPA(Barasertib)]", "relative viability": "0.813 ± 0.13"},
      {"smiles": "COc1ccc(S(=O)(=O)N(C(C)=O)c2ccccc2/C=C/c2cc[n+]([O-])cc2)cc1", "relative viability": "0.663 ± 0.032"},
      {"smiles": "CC[C@@]1(O)C(=O)OCc2c1cc1n(c2=O)Cc2cc3c(CN(C)C)c(O)ccc3nc2-1", "note": "[Topotecan HCl; Topotecan hydrochloride]", "relative viability": "0.317 ± 0.026"},
      {"smiles": "CC[C@@H]1C(=O)N(C)c2cnc(Nc3ccc(C(=O)NC4CCN(C)CC4)cc3OC)nc2N1C1CCCC1", "relative viability": "0.212 ± 0.04"},
      {"smiles": "CN(C)C/C=C/C(=O)Nc1cc2c(Nc3ccc(F)c(Cl)c3)ncnc2cc1O[C@H]1CCOC1", "note": "[BIBW2992; BIBW2992(Tovok)]", "relative viability": "0.281 ± 0.036"},
      {"smiles": "O=C(O)c1ccc2c(c1)nc(Nc1cccc(Cl)c1)c1ccncc12", "relative viability": "0.728 ± 0.11"},
      {"smiles": "Nc1nc(Cl)nc2c1ncn2[C@@H]1O[C@H](CO)[C@@H](O)[C@@H]1F", "note": "[Clofarabine]", "relative viability": "0.28 ± 0.047"},
      {"smiles": "O=c1cc(-c2cccc3c2Sc2ccccc2S3)oc(N2CCOCC2)c1", "relative viability": "0.833 ± 0.044"},
      {"smiles": "CC(C)CC(=O)Nc1n[nH]c2c1CN(C(=O)C1CCN(C)CC1)C2(C)C", "relative viability": "0.761 ± 0.077"},
      {"smiles": "O=C(Nc1ccc(OC(F)(F)F)cc1)c1sccc1NCc1ccnc2ccccc12", "relative viability": "1.15 ± 0.16"},
      {"smiles": "Cc1cc(Nc2nc(N[C@@H](C)c3ncc(F)cn3)ncc2Cl)[nH]n1", "relative viability": "1.15 ± 0.076"},
      {"smiles": "CO[C@H]1C[C@@H]2CC[C@@H](C)[C@@](O)(O2)C(=O)C(=O)N2CCCC[C@H]2C(=O)O[C@H]([C@H](C)C[C@@H]2CC[C@@H](OC(=O)C(C)(CO)CO)[C@H](OC)C2)CC(=O)[C@H](C)/C=C(\\C)[C@@H](O)[C@@H](OC)C(=O)[C@H](C)C[C@H](C)/C=C/C=C/C=C/1C", "note": "[CCI-779; Temsirolimus]", "relative viability": "0.46 ± 0.069"},
      {"smiles": "COc1c2occc2cc2ccc(=O)oc12", "note": "[Methoxsalen]", "relative viability": "0.881 ± 0.026"},
      {"smiles": "COc1ccc(-c2ccc3c(N4CCOCC4)nc(N4C[C@@H](C)O[C@@H](C)C4)nc3n2)cc1CO", "relative viability": "0.428 ± 0.052"},
      {"smiles": "COc1cc2c(Oc3ccc4[nH]c(C)cc4c3F)ncnc2cc1OCCCN1CCCC1", "note": "[Cediranib(AZD2171)]", "relative viability": "0.981 ± 0.11"},
      {"smiles": "Cn1c(=O)n(-c2ccc(C(C)(C)C#N)cc2)c2c3cc(-c4cnc5ccccc5c4)ccc3ncc21", "relative viability": "0.209 ± 0.0083"},
      {"smiles": "Nc1nc(Nc2ccc(S(N)(=O)=O)cc2)nn1C(=O)c1c(F)cccc1F", "relative viability": "1.12 ± 0.067"},
      {"smiles": "Oc1cccc(-c2nc(N3CCOCC3)c3oc4ncccc4c3n2)c1", "relative viability": "0.113 ± 0.011"},
      {"smiles": "CC(C)n1nc(-c2cc3cc(O)ccc3[nH]2)c2c(N)ncnc21", "relative viability": "0.37 ± 0.014"},
      {"smiles": "Cn1cc(C2=C(c3ccc(Cl)cc3Cl)C(=O)NC2=O)c2ccccc21", "relative viability": "0.695 ± 0.079"},
      {"smiles": "O=C1NC(=O)/C(=C/c2ccc(-c3ccc(F)cc3O)o2)S1", "relative viability": "0.744 ± 0.082"},
      {"smiles": "CC1=C(/C=C/C(C)=C/C=C/C(C)=C/C(=O)O)C(C)(C)CCC1", "note": "[Retinoic acid; Tretinoin; 13-cis-retinoic acid]", "relative viability": "1.34 ± 0.05"},
      {"smiles": "Cc1cc(C(=O)NOCCO)c(Nc2ccc(I)cc2F)n(C)c1=O", "relative viability": "0.0557 ± 0.021"},
      {"smiles": "C[C@@H](Oc1cc(-n2cnc3ccc(CN4CCN(C)CC4)cc32)sc1C(N)=O)c1ccccc1C(F)(F)F", "relative viability": "0.517 ± 0.02"},
      {"smiles": "O=c1[nH]cc(F)c(=O)[nH]1", "note": "[5-Fluorouracil; Fluorouracil]", "relative viability": "0.865 ± 0.13"},
      {"smiles": "O=C(c1ccc(OCCN2CCCCC2)cc1)c1c(-c2ccc(O)cc2)sc2cc(O)ccc12", "note": "[Raloxifene HCl; Raloxifene hydrochloride]", "relative viability": "0.961 ± 0.043"},
      {"smiles": "NC1(Cc2ccc(Cl)cc2)CCN(c2ncnc3[nH]ccc23)CC1", "relative viability": "0.839 ± 0.1"},
      {"smiles": "CC(=O)O[C@]1(C(C)=O)CC[C@H]2[C@@H]3C=C(C)C4=CC(=O)CC[C@]4(C)[C@H]3CC[C@@]21C", "note": "[Megestrol acetate]", "relative viability": "1.48 ± 0.078"},
      {"smiles": "Nc1nccc(Oc2ccc(NC(=O)c3c[nH]cc(-c4ccc(F)cc4)c3=O)cc2F)c1Cl", "relative viability": "1.14 ± 0.15"},
      {"smiles": "COc1cc(OC)c(/C=C/S(=O)(=O)Cc2ccc(OC)c(NCC(=O)O)c2)c(OC)c1", "relative viability": "0.352 ± 0.015"}
    ]}
  ]
}
